In PubChem BioAssay (NCI):
“And” between values parts separate entries of the source, which are not always exact repeats. Identical values can stand only once. Compounds without any hit were thinned out: in the full panel of roughly 83,000, 20% have a hit.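 96-well plates, one dose, 48 hours. Percent growth reported; active if below 10.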 The source made the active and inactive calls.

Tests used:
Test in all cases: NCI-60 one-dose screen, 48 h (100 = growth as untreated, 0 = no growth, -100 = all killed)
[1] = test system: NCI-H23 lung
[2] = test system: NCI-H226 lung
[3] = test system: NCI-H322M lung
[4] = test system: HOP-62 NSCLC; details: 10 µM unless noted
[5] = test system: NCI-H460 lung
[6] = test system: HOP-92 NSCLC
[7] = test system: NCI-H522 lung
[8] = test system: A549/ATCC NSCLC
[9] = test system: 786-0 renal
[10] = test system: COLO 205 colon
[11] = test system: DU-145 prostate
[12] = test system: K-562 leukemia
[13] = test system: MALME-3M melanoma
[14] = test system: MDA-MB-231 breast
[15] = test system: RXF 393 renal
[16] = test system: SF-268 CNS
[17] = test system: SF-295 CNS
[18] = test system: SF-539 CNS
[19] = test system: UACC-257 melanoma
[20] = test system: M14 melanoma

**Q.** For `CN(C)CCCNC1=C(Cl)C(=O)c2ccccc2C1=O`, which growth ([1]; 10 µM unless noted) is on record?
**A.** Its growth is -41.4% (active) and -79.2% (active).

**Q.** What about the growth ([2]; 10 µM unless noted) of the same compound?
**A.** Its growth is 102% (inactive) and 97.7% (inactive).

**Q.** And the growth ([3]; 10 µM unless noted)?
**A.** Its growth is 92.4% (inactive) and 98.7% (inactive).

**Q.** What about the growth [4] of the same compound?
**A.** The growth was 78.8% (inactive) and 85.1% (inactive).

**Q.** What about the growth ([5]; 10 µM unless noted) of the same compound?
**A.** The growth was 78.9% (inactive) and 83.8% (inactive).

**Q.** What about the growth ([6]; 10 µM unless noted) of the same compound?
**A.** Its growth is 108% (inactive) and 107% (inactive).

**Q.** What about the growth ([7]; 10 µM unless noted) of the same compound?
**A.** The growth was 80.4% (inactive) and -30.3% (active).

**Q.** And the growth ([8]; 10 µM unless noted)?
**A.** Its growth is 94.3% (inactive) and 85.1% (inactive).

**Q.** What about the growth ([9]; 10 µM unless noted) of the same compound?
**A.** The growth was 99.5% (inactive) and 79.4% (inactive).

**Q.** And the growth ([10]; 10 µM unless noted)?
**A.** Its growth is -73.7% (active) and -85.8% (active).

**Q.** And the growth ([11]; 10 µM unless noted)?
**A.** Its growth is 75.2% (inactive) and 31.7% (inactive).

**Q.** What about the growth ([12]; 10 µM unless noted) of the same compound?
**A.** The growth was -46.7% (active) and -23.9% (active).

**Q.** And the growth ([13]; 10 µM unless noted)?
**A.** The growth was -82.7% (active) and -88.9% (active).

**Q.** And the growth ([14]; 10 µM unless noted)?
**A.** The growth was 69.6% (inactive) and 41.9% (inactive).

**Q.** And the growth ([15]; 10 µM unless noted)?
**A.** Its growth is 122% (inactive) and 2.27% (active).

**Q.** And the growth ([16]; 10 µM unless noted)?
**A.** Its growth is 102% (inactive) and 75% (inactive).

**Q.** And the growth ([17]; 10 µM unless noted)?
**A.** The growth was 87% (inactive) and 72.2% (inactive).

**Q.** And the growth ([18]; 10 µM unless noted)?
**A.** Its growth is 102% (inactive) and 101% (inactive).

**Q.** What about the growth ([19]; 10 µM unless noted) of the same compound?
**A.** The growth was 28.4% (inactive) and -96.6% (active).

**Q.** What about the growth ([20]; 10 µM unless noted) of the same compound?
**A.** The growth was -87% (active) and -99.1% (active).

**Q.** What does the source list for `CC1(C)OB(c2ccc(Cn3cc(F)c(=O)[nH]c3=O)cc2)OC1(C)C`?
**A.** growth ([1]; 10 µM): 94.9% (inactive); growth ([1]; 50 µM): 68.3% (inactive); growth ([2]; 10 µM): 96.9% (inactive); growth ([2]; 50 µM): 64% (inactive); growth ([3]; 10 µM): 102% (inactive); growth ([3]; 50 µM): 86.4% (inactive); growth ([5]; 10 µM): 106% (inactive); growth ([5]; 50 µM): 34.2% (inactive); growth ([6]; 10 µM): 98.3% (inactive); growth ([6]; 50 µM): 33.2% (inactive); growth ([7]; 10 µM): 91% (inactive); growth ([7]; 50 µM): 10.3% (inactive); growth ([8]; 10 µM): 98.9% (inactive); growth ([8]; 50 µM): 75.8% (inactive); growth ([9]; 10 µM): 105% (inactive); growth ([9]; 50 µM): 81.4% (inactive); growth ([10]; 10 µM): 120% (inactive); growth ([10]; 50 µM): 36.4% (inactive); growth ([11]; 10 µM): 113% (inactive); growth ([11]; 50 µM): 84% (inactive); growth ([12]; 10 µM): 110% (inactive); growth ([12]; 50 µM): 29.7% (inactive); growth ([13]; 10 µM): 97.2% (inactive); growth ([13]; 50 µM): 44.7% (inactive); growth ([14]; 10 µM): 124% (inactive); growth ([14]; 50 µM): 86.1% (inactive); growth ([15]; 10 µM): 99.7% (inactive); growth ([15]; 50 µM): 59.9% (inactive); growth ([16]; 10 µM): 94.7% (inactive); growth ([16]; 50 µM): 68.7% (inactive); growth ([17]; 10 µM): 102% (inactive); growth ([17]; 50 µM): 85.5% (inactive); growth ([18]; 10 µM): 101% (inactive); growth ([18]; 50 µM): 61.4% (inactive); growth ([19]; 10 µM): 103% (inactive); growth ([19]; 50 µM): 67.3% (inactive); growth ([20]; 10 µM): 103% (inactive); growth ([20]; 50 µM): 44.9% (inactive)

**Q.** With `COc1cc2nc(N3CCN(C(=O)C4COc5ccccc5O4)CC3)nc(N)c2cc1OC` (stereo not drawn) as the compound, how does the growth ([1]; 10 µM unless noted) read?
**A.** Its growth is 90.1% (inactive) and 99% (inactive) and 101% (inactive).

**Q.** What about the growth ([2]; 10 µM unless noted) of the same compound?
**A.** Its growth is 96.2% (inactive) and 96.7% (inactive) and 99.9% (inactive).

**Q.** And the growth ([3]; 10 µM unless noted)?
**A.** The growth was 123% (inactive) and 75.6% (inactive) and 99.4% (inactive).

**Q.** And the growth [4]?
**A.** The growth was 102% (inactive) and 96.4% (inactive) and 110% (inactive).

**Q.** What about the growth ([5]; 10 µM unless noted) of the same compound?
**A.** The growth was 101% (inactive) and 98.5% (inactive) and 117% (inactive).

**Q.** What about the growth ([6]; 10 µM unless noted) of the same compound?
**A.** The growth was 148% (inactive) and 106% (inactive) and 124% (inactive).

**Q.** What about the growth ([7]; 10 µM unless noted) of the same compound?
**A.** Its growth is 82.6% (inactive) and 84.1% (inactive).

**Q.** What about the growth ([8]; 10 µM unless noted) of the same compound?
**A.** Its growth is 102% (inactive) and 88.9% (inactive).

**Q.** What about the growth ([9]; 10 µM unless noted) of the same compound?
**A.** The growth was 112% (inactive) and 93.5% (inactive) and 99% (inactive).

**Q.** And the growth ([10]; 10 µM unless noted)?
**A.** The growth was 93.6% (inactive) and 104% (inactive).

**Q.** And the growth ([11]; 10 µM unless noted)?
**A.** The growth was 102% (inactive) and 106% (inactive).

**Q.** What about the growth ([12]; 10 µM unless noted) of the same compound?
**A.** Its growth is 93.3% (inactive) and 96.7% (inactive).

**Q.** What about the growth ([13]; 10 µM unless noted) of the same compound?
**A.** Its growth is 113% (inactive) and 83.2% (inactive) and 95.6% (inactive).

**Q.** What about the growth ([14]; 10 µM unless noted) of the same compound?
**A.** Its growth is 76.3% (inactive) and 86.2% (inactive) and 100% (inactive).

**Q.** What about the growth ([15]; 10 µM unless noted) of the same compound?
**A.** Its growth is 86.4% (inactive) and 83.4% (inactive) and 109% (inactive).

**Q.** What about the growth ([16]; 10 µM unless noted) of the same compound?
**A.** The growth was 100% (inactive) and 89.5% (inactive) and 98.6% (inactive).

**Q.** And the growth ([17]; 10 µM unless noted)?
**A.** Its growth is 108% (inactive) and 71.1% (inactive) and 101% (inactive).

**Q.** And the growth ([18]; 10 µM unless noted)?
**A.** The growth was 115% (inactive) and 89.9% (inactive) and 102% (inactive).

**Q.** What about the growth ([19]; 10 µM unless noted) of the same compound?
**A.** The growth was 101% (inactive) and 106% (inactive).

**Q.** What about the growth ([20]; 10 µM unless noted) of the same compound?
**A.** Its growth is 104% (inactive) and 96.4% (inactive) and 96.3% (inactive).

**Q.** What does the source list for `NC(=O)c1ccccc1OCC(O)CO` (stereo not drawn)?
**A.** growth ([1]; 10 µM unless noted): 110% (inactive); growth ([2]; 10 µM unless noted): 95.8% (inactive); growth ([3]; 10 µM unless noted): 110% (inactive); growth [4]: 101% (inactive); growth ([5]; 10 µM unless noted): 103% (inactive); growth ([6]; 10 µM unless noted): 117% (inactive); growth ([7]; 10 µM unless noted): 98.4% (inactive); growth ([8]; 10 µM unless noted): 98.1% (inactive); growth ([9]; 10 µM unless noted): 103% (inactive); growth ([10]; 10 µM unless noted): 114% (inactive); growth ([11]; 10 µM unless noted): 114% (inactive); growth ([12]; 10 µM unless noted): 107% (inactive); growth ([13]; 10 µM unless noted): 115% (inactive); growth ([14]; 10 µM unless noted): 103% (inactive); growth ([15]; 10 µM unless noted): 98.9% (inactive); growth ([16]; 10 µM unless noted): 105% (inactive); growth ([17]; 10 µM unless noted): 83.1% (inactive); growth ([18]; 10 µM unless noted): 90.2% (inactive); growth ([19]; 10 µM unless noted): 97.9% (inactive); growth ([20]; 10 µM unless noted): 112% (inactive)
